PubChem BioAssay
Active and inactive are the calls of the source.

What was measured:
[1] = target: Albumin (Bos taurus) (UniProt P02769); assay: compounds binding labelled BSA control protein – biochemical, small-molecule microarray, Alexa647 label, 635/667 nm fluorescence, artefact control for SMM control protein annotation, profiling panel (AID 1118); conditions: BSA-A647 binding, fluorescence 635 nm, higher = more signal;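 further: score merges 667 nm emission intensity and signal-to-noise per printed compound spot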
[2] = probe aXIP binding to arrayed compounds – biochemical, NeuroSMM set, 635/667 nm fluorescence, primary screen (AID 1119); conditions: small-molecule microarray, higher = more signal, called active from +8 up or from −8 down;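 further: probe is the protein aXip251-270 applied at 1 µg/mL to compound-printed slides; binding of probe to printed compounds measured as 667 nm fluorescence plus signal to noise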
[3] = probe aNOTCH3 binding on compound microarray – biochemical, small-molecule microarray, 635/667 nm fluorescence, primary screen (AID 1120); conditions: higher = more signal;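 further: probe is a biotin-tagged antibody raised against NOTCH3 rather than NOTCH3 protein; score merges spot fluorescence near 667 nm with spot signal to noise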
[4] = probe aNOTCH2 binding on compound microarray – biochemical, small-molecule microarray, 635/667 nm fluorescence, primary screen (AID 1121); conditions: higher = more signal;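 further: score merges feature fluorescence read at 667 nm with its signal to noise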
[5] = target: Carbonic anhydrase 2 (Homo sapiens) (UniProt P00918); assay: compounds binding carbonic anhydrase 2 – biochemical, small-molecule microarray, Alexa647-labelled CAII, profiling panel (AID 1122); conditions: CAII-A647 binding fluorescence, higher = more signal
[6] = COS7 lysate on small-molecule microarray, probe aHis, 635 nm (AID 1123); conditions: COS7 cell lysate, fluorescence, higher = more signal;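 further: z-score combines 667nm fluorescence intensity with signal-to-noise per printed compound spot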
[7] = probe aLAP1 signal on lysate-treated microarray – cell lysate, small-molecule microarray, COS7 lysate, primary screen (AID 1124); conditions: probe aLAP1, fluorescence, higher = more signal;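 further: lysate comes from COS7 cells expressing LAP1 and is applied at 0.3 µg/mL; score merges spot fluorescence near 667 nm with signal-to-noise over triplicate slides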
[8] = test system: Sam68 (KHDRBS1); assay: compounds binding KHDRBS1 protein – biochemical, small-molecule microarray, 635 nm fluorescence, primary screen (AID 1125); conditions: higher = more signal;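 further: score merges 667 nm channel intensity with signal to noise over triplicate slides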
[9] = test system: Chordin-like protein 2 (CHRDL2); assay: compounds binding chordin-like 2 – biochemical, small-molecule microarray, 635 nm fluorescence, primary screen (AID 1126); conditions: fluorescence 635 nm, higher = more signal;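 further: printed compound slides probed with Chrdl2 protein at 4 µg/mL for 1 h at 4 C; score merges 667 nm emission intensity with signal to noise over three replicate slides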
[10] = target: Concanavalin-A (Canavalia ensiformis) (UniProt P02866); assay: compounds binding concanavalin A lectin – biochemical, small-molecule microarray, Alexa647 label, 635 nm, artefact control for SMM control protein annotation, primary screen (AID 1127); conditions: ConA-A647 binding fluorescence, higher = more signal;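 further: z combines 667 nm emission intensity with signal-to-noise across three replicate slides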
[11] = compounds binding Alexa647 anti-His antibody – biochemical, small-molecule microarray, 635 nm fluorescence, artefact control for SMM control protein annotation, primary screen (AID 1128); conditions: higher = more signal;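 further: score merges feature fluorescence with signal-to-noise for each printed compound spot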
[12] = test system: Human papillomavirus type 1a E7 protein (residues 1-88); assay: HPV1a E7 small-molecule binders, primary screen, biochemical, small-molecule microarray, residues 1-88, 635 nm (AID 1129); conditions: small-molecule microarray binding, fluorescence 635 nm; higher = more signal
[13] = target: Focal adhesion kinase 1 (Homo sapiens) (UniProt Q05397); assay: PTK2 protein binding on printed compound slides – biochemical, small-molecule microarray, 635/667 nm fluorescence, BSA, DTT, primary screen (AID 1130); conditions: 635 nm fluorescence, higher = more signal;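 further: composite of spot emission at 667 nm and signal to noise over triplicate slides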
[14] = test system: Fibrinogen (Alexa647-labelled); assay: Alexa647-fibrinogen binding to printed small molecules – biochemical, small-molecule microarray, 635/667 nm fluorescence, artefact control for SMM control-protein annotation, profiling panel (AID 1131); conditions: fibrinogen-A647 binding fluorescence, higher = more signal;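 further: z-score merges 667 nm fluorescence with per-spot signal-to-noise over triplicate slides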
[15] = target: Follistatin (Homo sapiens) (UniProt P19883); assay: FST protein binding to printed compounds – biochemical, small-molecule microarray, 635/667 nm fluorescence, primary screen (AID 1132); conditions: 635 nm fluorescence, higher = more signal
[16] = target: Fibroblast growth factor 2 (Homo sapiens) (UniProt P09038); assay: basic fibroblast growth factor binding to printed compounds – biochemical, small-molecule microarray, 635/667 nm fluorescence, primary screen (AID 1133); conditions: FGF2, fluorescence 635/667, higher = more signal
[17] = JC-1 mitochondrial potential readout, lung cancer cells – cell-based, A549, JC-1 fluorescence, basal, 24 h, 100 nL, profiling panel (AID 1138); conditions: higher = more signal;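 further: A549 lung adenocarcinoma cells under basal conditions with no added stimulus; test concentration not given here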
[18] = test system: Lefty1; assay: Lefty1 protein binding to printed compounds – biochemical, small-molecule microarray, 635/667 nm fluorescence, primary screen (AID 1139); conditions: fluorescence 635/667, higher = more signal
[19] = test system: wheat germ agglutinin (Triticum aestivum), Alexa647-labelled; assay: Alexa647-WGA lectin binding to printed small molecules – biochemical, small-molecule microarray, 635/667 nm fluorescence, artefact control for SMM control-protein annotation, profiling panel (AID 1140); conditions: WGA-A647 binding, 635 nm fluorescence, higher = more signal;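 further: score merges 667 nm feature emission with signal to noise over triplicate slides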
[20] = target: Luciferin 4-monooxygenase (Photinus pyralis) (UniProt P08659); assay: inhibition of purified Photinus pyralis luciferase – biochemical, luminescence, purified enzyme, 2006 set, primary screen (AID 1141); conditions: purified firefly luciferase, SteadyGlo luminescence, 30 min; higher = more signal, called active from +8 up or from −8 down;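 further: cell-free assay with purified firefly luciferase at 100 ng per well in PBS; test concentration not given here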
Luciferin 4-monooxygenase (Photinus pyralis), sequence (P08659 whole entry, looked up): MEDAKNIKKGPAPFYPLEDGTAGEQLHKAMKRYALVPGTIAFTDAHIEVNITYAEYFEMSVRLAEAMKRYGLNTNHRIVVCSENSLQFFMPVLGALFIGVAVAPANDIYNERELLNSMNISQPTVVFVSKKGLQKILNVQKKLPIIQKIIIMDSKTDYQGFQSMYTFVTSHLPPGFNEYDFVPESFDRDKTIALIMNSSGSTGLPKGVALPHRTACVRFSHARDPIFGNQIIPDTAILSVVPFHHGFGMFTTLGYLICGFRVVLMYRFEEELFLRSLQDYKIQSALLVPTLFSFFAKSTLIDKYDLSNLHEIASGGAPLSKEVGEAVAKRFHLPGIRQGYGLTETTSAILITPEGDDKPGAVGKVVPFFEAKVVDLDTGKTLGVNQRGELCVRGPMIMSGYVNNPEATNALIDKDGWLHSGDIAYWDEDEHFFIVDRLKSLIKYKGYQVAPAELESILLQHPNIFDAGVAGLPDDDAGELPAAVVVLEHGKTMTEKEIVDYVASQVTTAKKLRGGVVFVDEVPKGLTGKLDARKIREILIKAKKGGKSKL

Focal adhesion kinase 1 (Homo sapiens), sequence (Q05397 whole entry, looked up): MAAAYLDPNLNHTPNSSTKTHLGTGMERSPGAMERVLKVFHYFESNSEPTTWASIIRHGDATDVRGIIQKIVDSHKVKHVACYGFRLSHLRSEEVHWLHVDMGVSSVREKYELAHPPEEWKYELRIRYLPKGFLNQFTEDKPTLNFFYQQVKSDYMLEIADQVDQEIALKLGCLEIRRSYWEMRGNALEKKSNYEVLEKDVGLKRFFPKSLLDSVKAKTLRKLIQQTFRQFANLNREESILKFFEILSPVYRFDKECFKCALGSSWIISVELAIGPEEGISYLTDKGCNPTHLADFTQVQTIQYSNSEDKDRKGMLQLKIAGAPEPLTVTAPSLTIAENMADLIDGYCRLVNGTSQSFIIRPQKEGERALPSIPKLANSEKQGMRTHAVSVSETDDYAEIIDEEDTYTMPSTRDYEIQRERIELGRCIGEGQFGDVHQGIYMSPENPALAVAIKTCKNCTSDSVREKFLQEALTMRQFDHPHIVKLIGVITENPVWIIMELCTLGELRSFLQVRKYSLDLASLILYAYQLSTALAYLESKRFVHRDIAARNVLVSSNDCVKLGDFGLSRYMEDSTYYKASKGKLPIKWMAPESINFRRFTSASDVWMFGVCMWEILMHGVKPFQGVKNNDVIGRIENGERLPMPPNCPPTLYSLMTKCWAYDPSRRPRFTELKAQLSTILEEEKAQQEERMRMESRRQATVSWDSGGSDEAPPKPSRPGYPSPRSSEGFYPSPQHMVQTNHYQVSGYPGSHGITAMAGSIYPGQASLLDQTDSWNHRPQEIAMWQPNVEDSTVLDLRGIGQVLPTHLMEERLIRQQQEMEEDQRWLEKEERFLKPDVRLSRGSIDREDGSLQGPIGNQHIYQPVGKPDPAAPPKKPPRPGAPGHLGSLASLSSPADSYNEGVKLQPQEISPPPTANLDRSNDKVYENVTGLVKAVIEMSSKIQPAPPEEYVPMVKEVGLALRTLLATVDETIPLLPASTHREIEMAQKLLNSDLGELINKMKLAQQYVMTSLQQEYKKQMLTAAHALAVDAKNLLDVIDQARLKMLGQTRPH
Follistatin (Homo sapiens), sequence (P19883 whole entry, looked up): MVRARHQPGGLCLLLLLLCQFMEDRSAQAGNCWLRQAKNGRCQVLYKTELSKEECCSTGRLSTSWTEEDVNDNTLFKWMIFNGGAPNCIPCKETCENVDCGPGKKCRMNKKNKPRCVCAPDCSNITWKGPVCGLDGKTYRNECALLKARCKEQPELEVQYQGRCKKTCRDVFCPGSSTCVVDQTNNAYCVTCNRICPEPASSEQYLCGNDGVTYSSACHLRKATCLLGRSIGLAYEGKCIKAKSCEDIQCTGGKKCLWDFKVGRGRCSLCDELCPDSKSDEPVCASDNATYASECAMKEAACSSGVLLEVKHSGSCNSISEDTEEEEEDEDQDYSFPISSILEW
Concanavalin-A (Canavalia ensiformis), sequence (P02866 whole entry, looked up): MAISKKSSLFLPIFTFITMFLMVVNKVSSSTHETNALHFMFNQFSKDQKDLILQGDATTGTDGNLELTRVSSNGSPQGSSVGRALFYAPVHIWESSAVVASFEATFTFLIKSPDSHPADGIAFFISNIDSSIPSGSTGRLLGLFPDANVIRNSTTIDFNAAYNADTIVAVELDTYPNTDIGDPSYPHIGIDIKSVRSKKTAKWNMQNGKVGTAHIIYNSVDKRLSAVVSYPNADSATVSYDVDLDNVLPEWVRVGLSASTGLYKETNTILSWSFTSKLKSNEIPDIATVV
Albumin (Bos taurus), sequence (P02769 whole entry, looked up): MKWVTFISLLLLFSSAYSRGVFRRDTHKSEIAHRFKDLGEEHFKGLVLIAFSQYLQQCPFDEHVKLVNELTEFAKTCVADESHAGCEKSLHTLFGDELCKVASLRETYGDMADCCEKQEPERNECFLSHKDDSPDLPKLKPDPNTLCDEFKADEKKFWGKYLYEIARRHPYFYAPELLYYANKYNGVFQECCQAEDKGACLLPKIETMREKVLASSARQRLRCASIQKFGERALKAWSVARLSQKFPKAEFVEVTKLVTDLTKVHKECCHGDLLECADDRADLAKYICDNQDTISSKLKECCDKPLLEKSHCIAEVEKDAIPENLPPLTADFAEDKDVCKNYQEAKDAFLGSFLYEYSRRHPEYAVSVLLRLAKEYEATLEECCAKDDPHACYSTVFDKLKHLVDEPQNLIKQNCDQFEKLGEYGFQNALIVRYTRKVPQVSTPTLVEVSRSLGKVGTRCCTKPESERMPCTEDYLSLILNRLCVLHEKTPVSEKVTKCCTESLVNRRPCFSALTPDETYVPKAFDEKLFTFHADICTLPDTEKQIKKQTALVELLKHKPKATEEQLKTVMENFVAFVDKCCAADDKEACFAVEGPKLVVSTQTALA
Fibroblast growth factor 2 (Homo sapiens), sequence (P09038 whole entry, looked up): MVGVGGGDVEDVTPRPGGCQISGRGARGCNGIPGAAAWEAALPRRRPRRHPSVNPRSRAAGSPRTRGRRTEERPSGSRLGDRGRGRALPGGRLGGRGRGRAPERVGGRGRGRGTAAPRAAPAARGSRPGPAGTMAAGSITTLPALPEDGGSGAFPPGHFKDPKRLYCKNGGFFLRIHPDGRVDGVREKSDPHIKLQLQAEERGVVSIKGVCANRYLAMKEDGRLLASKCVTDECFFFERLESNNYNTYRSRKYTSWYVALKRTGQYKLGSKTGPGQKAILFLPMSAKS

Compound	composite z-score [1]	composite Z-score [2]	composite z-score [3]	composite z-score [4]	composite z-score [5]	composite z-score [6]	composite z-score [7]	composite z-score [8]	composite z-score [9]	composite z-score [10]	composite z-score [11]	composite z-score [12]	composite z-score [13]	composite z-score [14]	composite z-score [15]	composite z-score [16]	z-score [17]	composite z-score [18]	composite z-score [19]	z-score [20]
NC(=O)NCC#Cc1ccc2c(c1)[C@]1(C(=O)N2)[C@H](C(=O)Nc2nc3ccccc3s2)[C@H]2C(=O)O[C@H](c3ccccc3)[C@H](c3ccccc3)N2[C@@H]1c1ccc(OCCO)cc1	0.0054	0.367 (inactive)	-0.0956	-0.238	0.136	0.408	0.109	-0.137	-0.258	0.318	-0.497	0.094	0.268	-0.3	1.37	0.746	-2.21	-0.276	0.441	-1.96 (inactive)
COc1ccc(NN2C(C(O)c3cc(C(F)(F)F)cc(C(F)(F)F)c3)C=CC3C(=O)N(C4CCCCC4)C(=O)C32)cc1 (stereo not given)	0.771	-0.0097 (inactive)	1.02	0.659	0.589	1.5	0.219	1.07	0.0186	1.04	0.764	1.1	0.359	0.895	0.544	-0.0047	-0.822	-0.364	1.2	0.36 (inactive)
C=CC(CO)NC(=O)OCC1c2ccccc2-c2ccccc21 (stereo not given)	-0.335	0.314 (inactive)	0.0242	-0.108	-0.192	0.121	-0.0184	0.0668	0.566	0.47	0.311	0.421	0.476	0.578	0.763	0.415	0.02	0.618	-0.105	-0.409 (inactive)
COC(=O)[C@@]1(Cc2ccc(F)cc2)[C@H]2c3cc(C(=O)N4CCCC4)n(CCO)c3C[C@H]2CN1C(=O)c1ccccc1	0.503	-0.196 (inactive)	0.329	0.227	0.753	3.45	0.393	-2.03	-1.04	-0.242	0.896	1.05	1.51	-2.15	-0.212	-0.862	1.44	-0.0322	0.0962	1.74 (inactive)
COc1ccccc1CN1C(=O)c2ccccc2[C@@H](C(=O)NCCCN(C)C)[C@@H]1c1ccc(CO)cc1	0.303	0.0241 (inactive)	-0.2	-0.152	0.733	-0.171	0.323	-2.03	0.288	0.343	0.802	0.232	-0.492	-0.741	0.104	0.303	2.1	0.409	0.131	0.731 (inactive)
CC(C)CNC(=O)[C@@]1(C)c2ccccc2C(=O)N(Cc2cc(F)cc(C(F)(F)F)c2)[C@H]1c1ccc(CO)cc1	0.621	-0.17 (inactive)	-0.0044	-0.046	0.284	1.2	0.615	1.17	0.443	0.771	0.83	0.85	0.0301	0.51	1.16	0.803	0.165	0.372	0.154	0.189 (inactive)
NC(=O)N1C(=O)C2C(C1=O)C1C=C(CCCO)C2C(c2ccc(CN3CCCC3)cc2)N1Cc1cccc(OC(F)(F)F)c1 (stereo not given)	0.0639	0.463 (inactive)	0.0142	-0.0148	0.203	0.904	0.0715	0.64	0.681	-0.171	0.22	0.429	0.102	0.33	1.05	0.532	1.39	1.38	0.0168	-0.84 (inactive)
CCCC=C(CCC)[C@@H](NC(=O)c1ccco1)c1ccc(C(=O)OC)cc1	0.779	-0.0549 (inactive)	0.281	-0.0222	0.669	2.72	0.0767	1.31	-0.618	0.939	1.24	1.26	0.601	0.984	0.649	-0.181	-1.67	0.119	1.31	2.66 (inactive)
C=CC[C@]1(C(=O)N(C)C)COC(c2ccc(OCCCO)cc2)=N1	0.795	-0.0102 (inactive)	0.298	0.107	0.914	3.5	1.41	1.25	-0.492	0.673	3.41	1.09	0.268	-0.744	0.517	0.982	-0.392	-0.26	0.615	-2.7 (inactive)
Cc1ccc(S[C@]2(C(=O)NC3CC3)CC(=O)N(Cc3cc(C(F)(F)F)cc(C(F)(F)F)c3)[C@@H]2c2ccc(CO)cc2I)cc1	0.0876	0.193 (inactive)	-0.512	0.381	0.554	1.18	0.959	0.964	0.452	1.07	2.99	1.03	0.941	0.103	1.09	0.483	-0.271	-0.337	0.0196	0.717 (inactive)
COc1cc(OC)c(C(O)C2C=CC3C(=O)N(c4ccccc4)C(=O)C3N2Nc2ccccc2F)cc1Br (stereo not given)	0.89	0.476 (inactive)	0.378	-0.0664	0.693	2.91	0.408	1.34	-0.577	1.1	1.31	1.25	0.823	1.01	1.34	0.0348	-0.78	0.666	0.898	-0.443 (inactive)
